Screening results deposited in PubChem BioAssay by several laboratories.
hDAT+cocaine: changed hDAT dopamine uptake under cocaine IC80, either direction, primary screen, cocaine antagonist project, cell-based, LLC-PK1 hDAT, [14C]-dopamine uptake, MLSMR; Sodium-dependent dopamine transporter (Homo sapiens), Q01959; LLC-PK1 hDAT cells, [14C]-dopamine uptake with cocaine IC80; actives deviate in either direction; B-score at 10 µM; hit rate 1.3% among 110,000;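 active = Z score or B-score, a plate-position-corrected score, falls beyond the plate's 99.7% confidence bounds, in either direction; inactive = both scores lie inside the 99.7% bounds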;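 also: scored against the spread of the other compound wells on the same plate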
CYP2C9 activ: human CYP2C9 activators, primary screen, biochemical, luminescence | activation factor at 5 µM | Cytochrome P450 2C9 (Homo sapiens), P11712 | recombinant CYP2C9, luciferin-H conversion; stronger effect = higher value; factor 1 = untreated enzyme, 0 = blocked | hit rate 1.4% among 96,000;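 active = activation factor of 2 or more for CYP2C9 at a 5 µM dose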;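 also: 0 = sulfaphenazole-blocked wells and 1 = vehicle-only wells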
CYP2C19 inhib: blockers of cytochrome P450 2C19 activity – biochemical, luminescence, ADME assay, primary screen. P33261. CYP2C19 Supersomes, luciferin-H EGE luminescence, 30 min. inhibition, % at 5 µM. hit rate 21% among 96,000;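 active = CYP2C19 inhibition above a set limit at 5 µM in the primary screen, cut at about 50% in these data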;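 also: plate controls were negative control wells for no effect and 2.5 mM tranylcypromine positive control for full effect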
D1 allo mod: D1 CRE-luciferase signal change, two-sided – cell-based, HEK293 D1, dopamine EC30, D1 allosteric modulator project, primary screen. D(1A) dopamine receptor (Homo sapiens), P21728. dopamine EC30 potentiation; actives deviate in either direction. B-score at 10 µM. hit rate 5.9% among 58,000. AID 641, 2007;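 active = luminescence count or its row- and column-corrected plate score outside the 99.7% band of the plate's sample wells, on either side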
Target sequence (P21728 whole entry, looked up): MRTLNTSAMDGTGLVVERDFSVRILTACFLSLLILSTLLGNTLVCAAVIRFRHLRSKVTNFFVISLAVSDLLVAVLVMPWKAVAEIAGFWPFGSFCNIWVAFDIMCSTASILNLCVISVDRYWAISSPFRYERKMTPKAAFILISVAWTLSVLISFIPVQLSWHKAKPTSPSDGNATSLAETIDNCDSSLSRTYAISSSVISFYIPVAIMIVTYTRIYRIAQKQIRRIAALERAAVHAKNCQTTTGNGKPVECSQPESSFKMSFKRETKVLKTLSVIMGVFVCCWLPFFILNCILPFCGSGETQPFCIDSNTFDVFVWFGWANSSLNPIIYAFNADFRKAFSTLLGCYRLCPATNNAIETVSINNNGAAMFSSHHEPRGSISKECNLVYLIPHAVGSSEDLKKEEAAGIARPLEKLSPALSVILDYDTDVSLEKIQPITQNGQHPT
CYP2C19 activ: human CYP2C19 activators, primary screen, biochemical, luminescence; recombinant CYP2C19, luciferin-H EGE luminescence; stronger effect = higher value; 0 = fully inhibited enzyme, 1 = untreated enzyme; Cytochrome P450 2C19 (Homo sapiens), P33261; activation factor at 5 µM; AID 1025, 2008; 96,000 tested, under 10 active;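 active = activation factor of at least 2 at 5 µM in the primary screen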;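 also: 0 = wells with 2.5 mM tranylcypromine and 1 = vehicle-only wells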
CYP2C9 inh: blockers of cytochrome P450 2C9 activity – biochemical, luminescence, ADME assay, primary screen | P11712 | CYP2C9 Supersomes, luciferin-H conversion | inhibition, % at 5 µM | hit rate 20% among 96,000 | AID 777, 2007;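 active = blocking of liver enzyme CYP2C9 beyond about 50% at 5 µM, limit read from the data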
* hit, by the source's call; nt = no result given. An excerpt weighted towards active compounds, which were near 28% of everything screened.

SMILES | hDAT+cocaine | CYP2C9 activ | CYP2C19 inhib | D1 allo mod | CYP2C19 activ | CYP2C9 inh
COC(=O)c1ccccc1NC(=O)CSc1nnnn1-c1ccc(C)cc1C | -0.17 | 1.4 | 20 | 0.39 | 0.8 | -38
CC(C)c1nc(SCC(=O)Nc2ccc3c(c2)OCO3)n[nH]1 | -0.072 | 0.8 | 73* | nt | 0.3 | 22
O=C1CCCC2=C1C1(CCCCC1)N=C(Nc1nc3ccccc3o1)N2 | -0.33 | nt | nt | -0.64 | nt | nt
COc1cccc(N2C(=O)CC(c3c[nH]c4ccccc34)C2=O)c1 (stereo not given) | -0.39 | 0.7 | 89* | -1.1 | 0.1 | 34
C=C(C)COc1ccc2oc(C)c(C(=O)OCCOC)c2c1 | -0.25 | 0.4 | 84* | 0.45 | 0.2 | 60*
COc1cccc(-c2nc(N3CCCCC3C)c3ccccc3n2)c1O (stereo not given) | 0.006 | 0.2 | 24 | nt | 0.8 | 84*
CCCn1c(SCc2cc(=O)oc3ccc4ccccc4c23)n[nH]c1=O | -0.32 | 0.2 | 78* | -0.0039 | 0.2 | 84*
COCc1cc(=O)n2[nH]c(-c3cccc(Br)c3)cc2n1 | 0.31 | 0.5 | 95* | -0.16 | 0 | 50
Cc1cc(C)c2c(=O)[nH]c(=O)n(Cc3ccccc3)c2n1 | -1.8 | 0.9 | -4 | 4.3 | 1 | 5
O=C1/C(=C/c2ccccc2)NC(=S)N1C(c1ccccc1)c1ccccc1 | -2.2 | 0.4 | 15 | nt | 0.9 | 60*
O=C(CSc1ncc(-c2ccccc2)n1C1CCCC1)N1CCc2ccccc21 | 0.14 | 0.5 | 65* | nt | 0.3 | 51*
CC(NC(=O)c1ccccc1)C(=O)NC1=NCCS1 (stereo not given) | 0.41 | 1 | 21 | -0.27 | 0.8 | 3
Cn1nnc(NC(=O)COc2ccc(C3CCCCC3)cc2)n1 | -0.2 | 0.5 | 39 | nt | 0.6 | 53*
C#CCSc1nc(-c2cccs2)ccc1C#N | -0.68 | 0.8 | 2 | nt | 1 | 18
CCOC(=O)N1CCN(CC(O)COC2CC(C)CCC2C(C)C)CC1 (stereo not given) | 0.35 | 0.5 | 57* | nt | 0.4 | 48
Cc1cc(N2CCOCC2)nc(SCC(=O)c2ccc(Cl)cc2)n1 | 0.45 | 0.8 | 80* | 2.2 | 0.2 | 23
COc1ccc(CNC(=O)c2csc(Cc3ccc(OC)cc3)n2)cc1 | 1.5 | 0.3 | 49 | nt | 0.5 | 67*
CCOC(=O)Nc1sc(NS(=O)(=O)c2ccc(C)cc2)nc1C | 0.52 | 0.4 | 4 | nt | 1 | 58*
CCC1(CC)NC(=O)N(CC(=O)Nc2sc3c(c2C(N)=O)CCC3)C1=O | 0.88 | 0.3 | 39 | -1.3 | 0.6 | 74*
Cc1cc(Nc2ccccc2)nn1C(=O)c1ccccc1 | 0.29 | 0.5 | 35 | 0.58 | 0.7 | 47
COc1ccc(N2CCN(c3nc(NC(C)(C)C)nc(N4CCCCC4)n3)CC2)cc1 | -0.35 | 0.5 | 17 | 0.53 | 0.8 | 46
COc1ccc(C[C@H]2CN3C(=NC[C@@H]3Cc3ccc(O)cc3)N2C[C@H](C)NC(=O)c2ccc(C)c(Br)c2)cc1 | -0.92 | nt | nt | nt | nt | nt
O=C(CN1CCCCC1)N1CCCc2c1c(=O)oc1ccc(OCc3ccccc3)cc21 | 0.55 | nt | nt | nt | nt | nt
Cc1cc(C)nc(NC(=O)/C=C/c2ccc(Cl)cc2Cl)c1 | nt | 1.4 | 5 | nt | 0.9 | -36
CCOc1ccccc1OCC(=O)Nc1nnc(C)s1 | -1.1 | 0.9 | -5 | -0.27 | 1.1 | 6
SMILES | hDAT+cocaine | CYP2C9 activ | CYP2C19 inhib | D1 allo mod | CYP2C19 activ | CYP2C9 inh
COc1ccc(CC(NC(C)=O)C(=O)NC2CCN(S(=O)(=O)c3cccc4ccccc34)CC2)cc1OC (stereo not given) | 0.38 | 0.9 | 19 | nt | 0.8 | 8
Cc1ccc(C2=N/C(=C\c3cccs3)C(=O)N2Nc2ccccc2)cc1 | 0.012 | 0.8 | -12 | nt | 1.1 | 16
COc1ccc(Cn2cc3c(-c4ccc(F)cc4)nnc-3c3cc(OC)c(OC)cc32)cc1 | -0.0015 | 0.6 | 4 | nt | 1 | 42
CN(C)c1oc(-c2ccccc2Cl)nc1P(=O)(c1ccccc1)c1ccccc1 | 1.9 | 0.3 | 36 | nt | 0.6 | 67*
CCCCOCCCNC(=O)CN1C(=O)c2ccccc2C1=O | -1 | 1.1 | -6 | -0.5 | 1.1 | -9
CNc1ccc(Br)cc(C(=O)/C=C/c2cccc(OC)c2OC)c1=O | 0.92 | nt | nt | nt | nt | nt
COc1ccc(CN(C(=O)c2ccco2)c2ccccc2)cc1 | 1.8 | nt | nt | nt | nt | nt
COc1ccccc1Nc1nc(-c2sc(NC(=O)C(C)(C)C)nc2C)cs1 | 1.6 | 0.6 | 12 | nt | 0.9 | 40
COc1cc(/C=C(/C(=O)c2cccs2)c2nc3ccccc3[nH]2)cc(OC)c1O | -0.97 | 0.1 | 51* | nt | 0.5 | 86*
CC1CN(C(=O)COc2ncnc3ccccc23)CC(C)O1 (stereo not given) | 0.089 | 1 | -4 | nt | 1 | -2
Cc1cccc(-n2c(N)cc(=O)nc2SCC(=O)Nc2ccccc2)c1 | -1.2 | 1.3 | 14 | 0.084 | 0.9 | -25
CCN(CC)Cc1nc2c(c(=O)[nH]1)C1(CCCC1)Cc1ccccc1-2 | 0.39 | 0.1 | 47 | nt | 0.5 | 87*
Cc1cc(C)n(C(=O)c2cccc(S(=O)(=O)N3CCCC3)c2)n1 | -0.35 | 0.3 | 76* | 2.7 | 0.2 | 72*
Cc1nc2ccccc2c(=O)n1/N=C/c1ccc(O)cc1 | -0.64 | 1.1 | 19 | -0.14 | 0.8 | -14
O=C(NC1CCCc2ccccc21)c1cccc(S(=O)(=O)N2CCN(c3ccccc3)CC2)c1 (stereo not given) | 0.18 | 0.2 | 34 | nt | 0.7 | 82*
CCCOc1cccc(-c2cc(C(=O)NNC(=S)NCC)c3ccccc3n2)c1 | nt | 0.3 | 22 | nt | 0.8 | 70*
COC(=O)c1ccc2c(=O)n(CCCCCC(=O)NCc3ccccc3)c(=O)[nH]c2c1 | -0.11 | 0.5 | 17 | nt | 0.8 | 51*
CCCC(=O)Nc1nc2ccc(C(=O)OCC)cc2s1 | 0.65 | 0.8 | 5 | nt | 0.9 | 15
Cc1cccc(NC(=O)CSc2nnc(-c3ccccc3Br)o2)c1C | 0.13 | 0.9 | 37 | 0.16 | 0.6 | 14
CC(C)(C)C(=O)NC1CCN(S(C)(=O)=O)CC1 | -0.58 | nt | nt | nt | nt | nt
Cn1nc(C(F)(F)F)c2cc(NC(=O)OCc3ccc(F)cc3)sc21 | 0.45 | 2.5* | 52* | nt | 0.5 | -148
CCOC(=O)Cc1cn2c(=O)cc(CSCC(=O)Nc3ccc(C)c(C)c3)nc2s1 | 0.38 | 0.3 | 21 | -0.015 | 0.8 | 74*
